# Pf growth 96h = Primary qHTS for delayed death inhibitors of the malarial parasite plastid, 96 hour incubation; 6.9% of 320,000 active; Potency, µM (top dose mostly 28.7 µM), usual class: inhibitors; P. falciparum luciferase reporter growth, 96 h
#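 Compounds incubated with erythrocytes infected by luciferase-expressing P. falciparum (2% hematocrit, 0.05% parasitemia final) for 96 hours, 37 C in 5% CO2. Growth inhibition scored as decreased luciferase luminescence.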
# Cycloheximide cs = Cycloheximide Counterscreen for Small Molecule Inhibitors of Shiga Toxin. cell reporter, cycloheximide protein synthesis inhibition counterscreen. max response, %. 12% of 300,000 active. AID 2314, 2010; in the data active = max response mostly above about 13%, no sharp cut-off; inactive = mostly below about 14%; note: read at 38.3 µM for the half of the compounds with a filed dose
# MARV entry inh = qHTS for inhibitors of binding or entry into cells for Marburg Virus; Marburg virus pseudotyped entry inhibition, cell reporter; Potency, µM (top dose mostly 37.8 µM), usual class: inhibitors; 1.8% of 300,000 active; calls by dose curve; tested in HEK293 cells
# Shiga inhibitor = A qHTS for Small Molecule Inhibitors of Shiga Toxin | Vero cells, Shiga toxin protein synthesis inhibition reporter | inhibition, % at 38.7 µM | 9.2% of 290,000 active; in the data active = inhibition mostly above about 28%, no sharp cut-off; inactive = mostly below about 43%
# Pf growth 48h = Primary qHTS for delayed death inhibitors of the malarial parasite plastid, 48 hour incubation; P. falciparum luciferase growth in erythrocytes, 48 h; Potency, µM (highest dose often 28.7 µM), actives largely listed as inhibitors; 5.9% of 310,000 active
#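 First compound was added to culture medium, then infected red cells at 0.1% parasitemia and 2% hematocrit (final). After incubation at 37 C under 5% CO2, luciferase detection reagent was dispensed and light output recorded.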
# LASV entry inh = qHTS for Inhibitors of binding or entry into cells for Lassa Virus; Potency, µM (series often up to 37.9 µM), most hits filed as inhibitors; AID 540256, 2011; 1.2% of 300,000 active; Lassa virus pseudotype entry inhibition, cell reporter; calls by dose curve; tested in HEK293 cells; note: nearly all actives have a fitted effect of over 50% in size
# Numbers stand for hits; n = inactive; u = inconclusive; x = not tested or not shown; [ ] = another dose, or the depositor's remark. Shown are actives, neighbours in structure and some others; about 19% of the full set was active somewhere. Unless noted, calls come from the whole dose curve; as a rule, active = well fitted inhibition curve with a large enough effect; inconclusive = small, poorly fitted or top-dose-only effect, or another doubt; inactive = no such curve, though single readings can be large or run the other way.
SMILES,Pf growth 96h,Cycloheximide cs,MARV entry inh,Shiga inhibitor,Pf growth 48h,LASV entry inh
Cc1ccc2cccc(NC(=S)NC(=O)c3ccn(C)n3)c2n1,n,n,n,n,u,u
CSC1=NCCN1C(=O)Cc1ccc(-c2ccccc2)cc1,n,n,u,42,n,n
Cn1ccc(C(=O)NC(=S)N2CCSCC2)n1,n,12,u,n,n,n
CC(=O)n1cc(/C=N/NC(=O)c2ccc(Cl)cc2)c2ccccc21,u,41,x,61,n,x
COc1cc(C#N)ccc1OCC(=O)N1CCc2ccccc2C1,n,n,n,n,n,n
COc1ccccc1Nc1nc(N)nc(CSc2nccn2C)n1,n,n,n,45,n,n
COc1ccc(CCC(=O)NC2CCCN(Cc3ccc(Cl)cc3)C2)cc1OC (stereo unspecified),n,n,x,n,u,x
CC1(C)Cc2noc(N)c2C(C)(C)N1OC(=O)c1ccccc1,u,n,n,n,u,u
CN(C)c1ccc(-c2nc3ccccc3n2C)cc1,u,24,u,n,n,u
O=C(Nc1ccc2ncccc2c1)c1ccccc1Br,n,37.7,n,41.4,n,u
O=C(c1ccc(Cl)cc1)N1CCN(C(=O)c2ccco2)CC1,n,n,n,n,n,n
C[N+]1(CCCOC(=O)C2(c3ccccc3)CCCC2)CCOCC1,u,n,n,n,11.7µM,n
Cc1cc(S(=O)(=O)NCc2ccc3c(c2)OCO3)ccc1F,n,n,x,n,n,x
Cc1ccc(CNc2cccnc2)cc1,n,43.1,x,38.1,n,x
CCOc1cc(CNc2ccc3c(c2)CCC3)ccc1O,n,34,n,n,n,n
N=c1c(C(=O)NCC2CCCO2)cc2c(=O)n3ccccc3nc2n1Cc1ccc(Cl)cc1 (stereo unspecified),u,n,x,n,10.4µM,x
COC(=O)c1ccc(-c2ccc(/C=N/NC(=O)CC3(C)OCCCO3)o2)cc1,n,36,u,43,n,n
CCC(C)(C)NC(=O)C(c1ccc(C)cc1)N(Cc1cccs1)C(=O)c1ccc2c(c1)OCCO2 (stereo unspecified),12µM,n,15µM,n,u,u
COc1ccc([N+](=O)[O-])cc1NC(=O)CCNC(=O)Cn1ccc2ccccc2c1=O,n,n,x,n,u,x
CC(=O)COc1ccc2c(c1C)O/C(=C\c1ccco1)C2=O,n,82,x,127,n,x
Cc1cc(N2CCCCC2)ccc1[N+](=O)[O-],n,n,n,n,n,n
COc1ccccc1NC(=O)CN1CCN(CC(=O)Nc2ccc3c(c2)OCO3)CC1,n,n,n,n,u,n
Cc1cc(C)nc(NC(=O)c2c(Cl)cccc2Cl)n1,n,n,n,n,n,n
Cc1cc(C)cc(-n2cnc3cc(C(=O)NC4CCCCCC4)ccc32)c1,x,x,x,x,x,n
CC(=O)c1cccc(NC(=O)COC(=O)COc2ccccc2C)c1,n,n,x,n,n,x
SMILES,Pf growth 96h,Cycloheximide cs,MARV entry inh,Shiga inhibitor,Pf growth 48h,LASV entry inh
CN(C)Cc1ccc(O)c(CCc2ccccc2)n1,n,n,n,n,5.2µM,n
CCCCn1nnc(NC(=O)c2ccc(-c3cccc([N+](=O)[O-])c3)o2)n1,n,n,x,n,n,x
CC(=O)c1ccc(NC(=O)C2=CC(c3ccco3)=NS(=O)(=O)N2C)cc1,n,14.7,x,n,n,x
COc1cc(C(=O)OCCN2CCOCC2)cc(OC)c1OC,n,n,n,n,n,n
COc1cc(/C=N/NC(N)=O)ccc1OCC(=O)N1C(C)CCCC1C (stereo unspecified),u,n,n,n,n,n
Cc1c(Cl)cccc1NC(=S)NCc1cccn1C,n,52,u,n,n,n
COc1ccc(C(=O)OC(C(=O)c2ccc(C)cc2)c2ccccc2)cc1 (stereo unspecified),n,n,n,n,u,n
O=C(CSc1nnc(CCCO)n1-c1ccccc1)NCCc1ccccc1,x,n,n,n,n,n
CCCCNc1c([N+](=O)[O-])cc(C(=O)O)cc1[N+](=O)[O-],n,n,n,n,n,u
N#Cc1c(-c2ccccc2)ccn(Cc2cccc(Cl)c2)c1=O,13µM,n,n,n,u,n
CCN(CC)S(=O)(=O)c1ccc(/C=C/C(=O)O)cc1,n,n,n,n,n,u
O=C(CN1C(=O)NC2(CCCc3ccccc32)C1=O)NCc1cccs1 (stereo unspecified),n,x,x,x,n,x
CCc1ccc(N/C(SCc2ccccc2C)=C(/C#N)C(=O)NCc2ccco2)cc1,n,15,u,n,13µM,8.2µM
Cc1csc2ncnc(NCCc3ccccn3)c12,n,n,x,n,n,x
Cc1c(C(=O)N/N=C/c2ccc(O)cc2)sc(=S)n1C,n,n,n,n,n,n
O=C(Nc1ccc(Cl)cc1Cl)C1=Cc2ccccc2OC1,n,54,u,68,x,13µM
COc1cc(C(c2c(C)[nH][nH]c2=O)c2c(C)[nH][nH]c2=O)cc(Br)c1OC,7.4µM,n,x,n,n,x
O=C(CCc1nnc(Cc2c[nH]c3ccccc23)o1)NC1CCCC1,n,n,n,n,n,n
CC(C)NC(=O)COC(=O)Cn1[nH]c(=O)c2ccccc2c1=O,n,n,x,n,n,x
CCN(CC)C(=O)c1ccc2nc(-c3ccccc3)c(-c3ccccc3)nc2c1,n,n,n,n,n,n
Cc1cccc2sc(NC(=O)C3CSC4(C)CCC(=O)N34)nc12 (stereo unspecified),n,n,x,n,n,x
O=C(CCCn1c(=O)oc2ccccc21)NC1CCCCCC1,n,n,x,n,n,x
Cc1cc(N)c(-n2cc3c(c2-c2ccc(Br)cc2)c(=O)n(C)c(=O)n3C)cc1C,x,x,n,x,x,n
CCC(C)Sc1nc2c(c(=O)[nH]c(=O)n2C)n1Cc1ccc(Cl)cc1 (stereo unspecified),x,n,u,n,10µM,u
O=C(CCC(=O)N1CCN(S(=O)(=O)c2ccc(Cl)cc2)CC1)NC1CCCc2ccccc21 (stereo unspecified),n,n,u,n,u,u
SMILES,Pf growth 96h,Cycloheximide cs,MARV entry inh,Shiga inhibitor,Pf growth 48h,LASV entry inh
O=C(OCCN1CCCC1)C1(c2ccccc2)CCCC1,0.738µM,n,u,n,n,n
COC(=O)C1=C(C)N(CCc2ccc(OC)c(OC)c2)C(=O)/C1=C\c1ccc(O)cc1,n,n,n,n,12µM,u
COC(=O)Nc1ccc2c(c1)ncn2C1CCCCC1,x,23,n,31,n,n
CCCn1nnc(NC(=O)c2ccc3c(c2)OCO3)n1,n,54,u,89,n,n
CN(CC(=O)NCCc1ccccc1)S(=O)(=O)c1cccc2nsnc12,8.3µM,n,n,n,n,n
Cc1cc(NS(=O)(=O)c2ccc(NC(=O)COc3ccc(Br)cc3C)cc2)no1,x,x,n,x,x,n
Cc1ccccc1C(=O)Nc1cccc(C(=O)Nc2ccccc2C(=O)O)c1,n,n,x,n,n,x
